Source: PubChem
In the library only some 2.1% were active in any assay of this set; here they are far more common.
GRP78 ERSR act = induces the endoplasmic reticulum stress response in human glioma cells | U87-MG GRP78 promoter luciferase reporter, 16 h | Potency, µM, for the others: top-dose activation, usual class: activators | actives 0.02% (n = 420,000) | AID 602332; also: series mostly up to about 76 µM; % of control where 0% means no effect; nearly all actives have a fitted effect of over 35% in size
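Stably transfected U87-MG human glioma cells carrying a GRP78-based luminescent sensor were seeded at 1000 cells/well, pin-dosed with compounds and incubated 16 h. Luciferase reagent was then added, and end-point luminescence was read after 10 min at room temperature.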
Abeta rescue = compounds reversing amyloid beta toxicity in yeast; yeast expressing A-beta42, growth rescue, OD600, 48 h; response scale: 0% DMSO, 100% iron-clioquinol control; Potency, µM (series often up to 46.1 µM), actives largely listed as activators; actives 0.063% (n = 410,000); AID 1347071; also: nearly all actives have a fitted effect of over 55% in size
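Yeast A-beta toxicity model in growth medium with pinned compounds, 48 h at 30 C; growth read as absorbance at 600 nm. Normalized to FeCl3/clioquinol equimolar mix (positive) and DMSO (negative).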
TDP-43 yeast inh = rescues yeast growth from TDP-43 toxicity; Potency, µM (doses to about 46.1 µM), for inactives: top-dose growth rescue (activation), hits mostly activators; TDP-43 expressing yeast growth rescue, BacTiter-Glo, 24 h; AID 652104; actives 1.8% (n = 410,000); also: % of control where 0% means no effect; nearly all actives have a fitted effect of over 50% in size
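Growth rescue of TDP-43-toxic yeast measured as ATP luminescence (BacTiter-Glo). Cells grown to mid-log in raffinose, induced in galactose at OD600=0.02, exposed to compound 24 hr at 30 deg C.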
Mito fusion yeast = blocks mitochondrial division or promotes mitochondrial fusion; S. cerevisiae fusion-defective mutant growth rescue, CellTiterGlo 48 h; Potency, µM (top dose mostly 46.1 µM), inactives show at the top dose growth rescue (activation), hits mostly activators; actives 0.23% (n = 320,000); also: % of control where 0% means no effect; nearly all actives have a fitted effect of over 45% in size
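Compounds are tested for their ability to restore growth of mitochondrial fusion-defective yeast strains at non-permissive 37C in YPEG medium over 48 hours. Viability is quantified by luciferase luminescence.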
aSyn rescue = rescues yeast growth from alpha-synuclein toxicity; Yeast expressing alpha-synuclein, growth rescue, BacTiter-Glo, 24 h; Potency, µM (top dose mostly 46.1 µM), inactives show at the highest dose growth rescue (activation), most hits filed as activators; actives 0.14% (n = 370,000); AID 652106; also: % of control where 0% means no effect; nearly all actives have a fitted effect of over 65% in size
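Screening used galactose-induced yeast with toxic alpha-synuclein levels, exposed to compound for 24 hr at 30 deg C. Cell growth, read with BacTiter-Glo luminescence, gave the measured signal.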
A-T KAP1 phos = candidate therapy for ataxia-telangiectasia; F2112 A-T fibroblasts, KAP-1 phosphorylation AlphaLISA; neocarzinostatin DNA damage 30 min before lysis; Potency, µM (doses to about 57.5 µM), for the others: top-dose activation, hits mostly activators; actives 0.19% (n = 320,000); also: % of control where 0% means no effect; nearly all actives have a fitted effect of over 45% in size
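ATM-like activity read as KAP-1 phosphorylation via AlphaLISA donor/acceptor antibody pairs after lysis and 6 hr at 25C. Cells were ATM-null patient fibroblasts (F2112, hTERT), dosed 60 min, then exposed to the DSB inducer NCS for 30 min.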
* hit, by the source's call; i = inactive; ? = inconclusive; · = no result shown; [ ] = dose if it differs, or a comment. Calls follow the shape of the dose curve; as a rule, active = well fitted curve in the direction sought with a large enough effect; inconclusive = small, poorly fitted or top-dose-only effect, or another doubt; inactive = no such curve, though single readings can be large; an effect the other way counts as inactive or inconclusive. Potency is read from the fitted curve at half-maximal effect.

SMILES | GRP78 ERSR act | Abeta rescue | TDP-43 yeast inh | Mito fusion yeast | aSyn rescue | A-T KAP1 phos
CCCCCNC(=O)C(=O)NCC(c1ccc2c(c1)OCO2)N1CCOCC1 (stereo unspecified) | -5.9% | i | 9.7% | · | · | ·
CCOC(=O)/C=C/C(=O)OCC(=O)Nc1ccc(OC)c(Cl)c1 | -6.2% | i | 35.5µM* | -13.6% | 2.6% | -2.9%
CC1C(=O)N(Cc2cn(CCC3OCCO3)nn2)CCS(=O)(=O)N1Cc1ccc(-c2ccc(Cl)cc2)cc1 (stereo unspecified) | 4.6% | i | 28.2µM* | · | 1.0% | ·
CCCCc1ccc(CC(=O)NO)cc1 | -1.0% | · | · | · | 15.8µM* | ·
Cc1ccccc1NC(=O)c1nc(S(C)(=O)=O)ncc1Cl | -13.3% | i | 10µM* | -22.9% | 18.0% | 10.1%
Fc1ccc(Br)cc1SCCc1ccncc1 | -4.8% | i | 11.2µM* | 1.2% | -3.8% | -1.1%
Cc1ccc(C(=O)OCc2cc(=O)n3c(C)csc3n2)s1 | 8.7% | i | 22.4µM* | -5.5% | -1.6% | -0.4%
O=C(NNC(=O)c1ccc2ccccc2c1)c1ccc(Cl)c(Cl)c1 | -4.1% | i | -17.1% | · | -2.8% | ·
COc1ccc(OC)c(-c2nnc(-c3ccc(C)o3)o2)c1 | 6.5% | i | 12.6µM* | 3.2% | 1.8% | 4.0%
COc1ccc(-c2ccc(-c3noc(C(C)C)n3)c(OC)n2)cc1 | 3.1% | i | -1.7% | -6.4% | -13.9% | 14.1µM*
C=CCc1ccccc1OCC(O)CNC1CCCC1 (stereo unspecified) | -5.6% | i | 8.7% | -4.2% | 16.2% | -5.9%
CC1CCN(C(=O)CSc2c3c(nc4cc(Cl)ccc24)CCCC3)CC1 | -10.1% | i | ? | · | · | ·
O=S(=O)(c1cnc2ccccc2c1)N1CCN(c2nc(-c3cccs3)nc3ccccc23)CC1 | · | · | · | · | -9.6% | ·
COc1ccc2ncc(S(=O)(=O)c3ccccc3)c(N3CCC4(CC3)OCCO4)c2c1 | -4.6% | i | 17.8µM* | -4.0% | 7.0% | -3.3%
CN(C(=O)CCc1nc(-c2ccccc2F)no1)c1ccc(Cl)cc1 | 0.9% | i | 22.4µM* | · | · | ·
COc1ccc(C(=O)NC(=S)NNC(=O)c2ccco2)cc1 | 3.8% | ? | -21.7% | -4.9% | 9.5% | -6.3%
Cc1ccc2nccc(/C=C/c3ccc(N(C)C)cc3)c2c1 | -4.0% | · | · | · | · | ·
Cc1ccccc1NC(=O)c1ccc(F)c(S(=O)(=O)NCC2CCCO2)c1 (stereo unspecified) | 0.1% | i | 5.8% | -0.9% | 4.7% | 0.5%
CC(=O)Nc1ccc2[nH]c3ccccc3c2c1 | 1.0% | i | 0.4% | 1.7% | -2.3% | -1.4%
COc1cccc(OC)c1CN1CCC2(CCC(CNC(=O)c3ccn(C)n3)O2)CC1 (stereo unspecified) | -3.7% | · | · | · | · | ·
COc1cccc(-c2sc3ccc(OC)cc3c2-c2ccc(OCCN3CCOCC3)cc2)c1 | -0.4% | i | 35.5µM* | · | -44.2% | -4.1%
CCOc1ccccc1CNS(=O)(=O)c1cc(-c2onc(C)c2C)ccc1OC | -2.4% | i | 21.9% | · | · | ·
COc1ccc(CC(=O)O/N=C(\N)Cc2ccc(OC)cc2)cc1 | -1.4% | i | 11.2µM* | 3.6% | -8.0% | 5.7%
O=C(O)c1ccc(-c2ccccc2C(F)(F)F)s1 | -3.4% | · | · | · | · | ·
CC1CCc2c(c3ccccc3n2C(=O)CCl)C1 (stereo unspecified) | -3.9% | i | 2.82µM* | -15.0% | -13.4% | -6.3%
SMILES | GRP78 ERSR act | Abeta rescue | TDP-43 yeast inh | Mito fusion yeast | aSyn rescue | A-T KAP1 phos
Cc1ccc(OCC(=O)Nc2cc(Cl)ccc2-n2cncn2)c(C)c1 | -0.2% | i | 12.6µM* | · | 5.9% | ·
O=[N+]([O-])c1ccc(O)c(/C=N/Nc2ccccn2)c1 | ? | i | -91.5% | -3.0% | 0.891µM* | -3.0%
COc1ccc2c(c1)CC=C1C2CCC2(C)C(=O)C(=NO)CC12 (stereo unspecified) | 5.0% | i | 11.2µM* | · | 6.2% | ·
O=C(N[C@@H]1C/C=C\C[C@H](CC(=O)N(CCO)Cc2ccccc2)C(=O)NC[C@@H](c2ccccc2)OC1=O)OCC1c2ccccc2-c2ccccc21 | 7.4% | i | 4.0% | · | 3.1% | -3.4%
COc1cc(C)c(CN2CCc3nnc(C(C)NC(=O)c4cc(F)ccc4F)n3CC2)cc1C (stereo unspecified) | -3.3% | · | · | · | · | ·
O=C(N/N=C/c1ccc2c(c1)OCO2)C1COc2ccccc2O1 (stereo unspecified) | 2.8% | i | -1.0% | 3.2% | -1.7% | 0.7%
CCn1c2ccccc2c(=O)c2ccccc21 | -1.5% | i | 12.6µM* | -4.8% | 8.9% | 2.7%
COc1cc(-c2coc3c(C(=O)NCc4ccc(N(C)C)cc4)cccc23)ccc1O | -0.4% | i | 0.0% | · | 25.4% | ·
COc1cc(OC)c(NC(=O)CCc2nc(-c3cccs3)no2)cc1Cl | -0.1% | i | 20µM* | 3.4% | 7.6% | ·
CC(=O)Nc1ccc(N/C=C/C(=O)c2ccccc2)cc1 | 0.3% | i | 12.6µM* | -2.2% | 12.2% | -0.7%
Cc1noc(C)c1C(=O)Nc1nc(-c2cccs2)cs1 | 2.6% | i | ? | 6.5% | -10.6% | 3.9%
Cc1c(C(=O)NCc2ccc3c(c2)OCO3)sc(=O)n1Cc1ccc(-c2ccccc2)cc1 | -2.5% | i | 23.5% | · | -4.0% | ·
N#CCCn1c(=O)c(-c2ccc(Cl)cc2)nc2cnc(N3CCNCC3)nc21 | -2.9% | · | · | · | · | ·
CC1(C(=O)NS(=O)(=O)C2CC2)CCN(C(=O)C2(c3ccc(Cl)cc3)CCCC2)C1 (stereo unspecified) | -1.0% | i | -4.6% | · | 4.3% | ·
O=C1CC(c2ccccc2)=Nc2ccccc2N1Cc1ccccc1 | 1.5% | i | 12.6µM* | -6.4% | 9.6% | 5.4%
CCOC(=O)c1cnc(-n2nc(C)cc2C)[nH]c1=O | 5.2% | ? | ? | 0.1% | 22.4µM* | -10.8%
CSc1nc(C(=O)N2CCc3c(cnc(C)c3CNC(=O)c3ccc4c(c3)OCO4)C2)cs1 | -5.7% | · | · | · | · | ·
CC(C)NC(=O)[C@@H]1C[C@@H](Sc2nc3ccccc3[nH]2)CN1C1Cc2ccccc2C1 | 0.8% | · | · | · | · | ·
COc1ccc(/C(N)=N/OC(=O)C2CCCCC2)cc1 | 5.9% | i | 15.8µM* | -1.4% | -9.6% | 9.7%
Cc1cccc(C(=O)NCc2nc(-c3cccc(NC(=O)C4CCCN(C)C4)c3)oc2C)n1 (stereo unspecified) | -2.4% | · | · | · | · | ·
COc1ccc(CCNc2nc(-c3sc(C)nc3C)cs2)cc1OC | 0.7% | i | 22.4µM* | 2.9% | -0.1% | ·
Cc1cnc(CNC(=O)c2c3n(c(C)cc2=O)-c2ccccc2SC(c2ccsc2)C3)cn1 (stereo unspecified) | -2.2% | · | · | · | · | ·
